Laboratory results from the supplement of paper PMC10849652.
Of roughly 7,900 targets only a part is listed; those with a hit were picked by preference. About 0.6% of all pairs of compound and target were hits.

Tests used:
Experiment in all cases: log2 fold change, soluble protein after heating vs DMSO (PISA); higher = thermal stabilisation; K562 cells, 10 uM, 30 min; active = over 0.2 and 3.5 SD of the protein, either way, in both replicates (recomputed)
bafetinib = compound: Cc1ccc(NC(=O)c2ccc(CN3CC[C@H](N(C)C)C3)c(C(F)(F)F)c2)cc1Nc1nccc(-c2cncnc2)n1 [bafetinib]
How it was run: (§1)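 Values are thermal stability changes relative to control samples and are taken from duplicates. They are stated as log2 fold changes. Before quantification by TMTpro 16plex LC-MS/MS with equalised channel sums, K562 cells at 2×10^6 cells/mL were treated with 10 μM compound for 30 min, heated in aliquots for 3 min across 48°C-58°C, pooled, extracted in PBS with 0.5% NP-40 at 4°C, and centrifuged at 21,000xg for 90 min to give the soluble supernatant.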

[1] = compound: Cc1cccc(CC(=O)N2CCc3c2ccc(-c2cn(C)c4ncnc(N)c24)c3F)n1
How it was run: as §1

nilotinib = compound: Cc1cn(-c2cc(NC(=O)c3ccc(C)c(Nc4nccc(-c5cccnc5)n4)c3)cc(C(F)(F)F)c2)cn1 [nilotinib]
How it was run: as §1

[2] = compound: Cc1nc(Nc2n[nH]c3c2CN(C(=O)N[C@H](CN(C)C)c2ccccc2)C3(C)C)c2sccc2n1
How it was run: as §1

dasatinib = compound: Cc1nc(Nc2ncc(C(=O)Nc3c(C)cccc3Cl)s2)cc(N2CCN(CCO)CC2)n1 [dasatinib]
How it was run: as §1

[3] = compound: Cc1ncc(-c2ccnc(Nc3ccc(S(C)(=O)=O)cc3)n2)n1C(C)C
How it was run: as §1

[4] = compound: Cn1cc(-c2ccc3c(c2)CCN3C(=O)Cc2cccc(C(F)(F)F)c2)c2c(N)ncnc21
How it was run: as §1

[5] = compound: Cn1cc(-c2ccc3nnc(C(F)(F)c4ccc5ncccc5c4)n3n2)cn1
How it was run: as §1

tipifarnib = compound: Cn1cncc1[C@@](N)(c1ccc(Cl)cc1)c1ccc2c(c1)c(-c1cccc(Cl)c1)cc(=O)n2C [tipifarnib]
How it was run: as §1

mubritinib = compound: FC(F)(F)c1ccc(/C=C/c2nc(COc3ccc(CCCCn4ccnn4)cc3)co2)cc1 [mubritinib]
How it was run: as §1

Measured: log2 fold change

PSME4 (UniProt Q14997)
Sequence of UniProt Q14997 (Q14997 whole entry, looked up): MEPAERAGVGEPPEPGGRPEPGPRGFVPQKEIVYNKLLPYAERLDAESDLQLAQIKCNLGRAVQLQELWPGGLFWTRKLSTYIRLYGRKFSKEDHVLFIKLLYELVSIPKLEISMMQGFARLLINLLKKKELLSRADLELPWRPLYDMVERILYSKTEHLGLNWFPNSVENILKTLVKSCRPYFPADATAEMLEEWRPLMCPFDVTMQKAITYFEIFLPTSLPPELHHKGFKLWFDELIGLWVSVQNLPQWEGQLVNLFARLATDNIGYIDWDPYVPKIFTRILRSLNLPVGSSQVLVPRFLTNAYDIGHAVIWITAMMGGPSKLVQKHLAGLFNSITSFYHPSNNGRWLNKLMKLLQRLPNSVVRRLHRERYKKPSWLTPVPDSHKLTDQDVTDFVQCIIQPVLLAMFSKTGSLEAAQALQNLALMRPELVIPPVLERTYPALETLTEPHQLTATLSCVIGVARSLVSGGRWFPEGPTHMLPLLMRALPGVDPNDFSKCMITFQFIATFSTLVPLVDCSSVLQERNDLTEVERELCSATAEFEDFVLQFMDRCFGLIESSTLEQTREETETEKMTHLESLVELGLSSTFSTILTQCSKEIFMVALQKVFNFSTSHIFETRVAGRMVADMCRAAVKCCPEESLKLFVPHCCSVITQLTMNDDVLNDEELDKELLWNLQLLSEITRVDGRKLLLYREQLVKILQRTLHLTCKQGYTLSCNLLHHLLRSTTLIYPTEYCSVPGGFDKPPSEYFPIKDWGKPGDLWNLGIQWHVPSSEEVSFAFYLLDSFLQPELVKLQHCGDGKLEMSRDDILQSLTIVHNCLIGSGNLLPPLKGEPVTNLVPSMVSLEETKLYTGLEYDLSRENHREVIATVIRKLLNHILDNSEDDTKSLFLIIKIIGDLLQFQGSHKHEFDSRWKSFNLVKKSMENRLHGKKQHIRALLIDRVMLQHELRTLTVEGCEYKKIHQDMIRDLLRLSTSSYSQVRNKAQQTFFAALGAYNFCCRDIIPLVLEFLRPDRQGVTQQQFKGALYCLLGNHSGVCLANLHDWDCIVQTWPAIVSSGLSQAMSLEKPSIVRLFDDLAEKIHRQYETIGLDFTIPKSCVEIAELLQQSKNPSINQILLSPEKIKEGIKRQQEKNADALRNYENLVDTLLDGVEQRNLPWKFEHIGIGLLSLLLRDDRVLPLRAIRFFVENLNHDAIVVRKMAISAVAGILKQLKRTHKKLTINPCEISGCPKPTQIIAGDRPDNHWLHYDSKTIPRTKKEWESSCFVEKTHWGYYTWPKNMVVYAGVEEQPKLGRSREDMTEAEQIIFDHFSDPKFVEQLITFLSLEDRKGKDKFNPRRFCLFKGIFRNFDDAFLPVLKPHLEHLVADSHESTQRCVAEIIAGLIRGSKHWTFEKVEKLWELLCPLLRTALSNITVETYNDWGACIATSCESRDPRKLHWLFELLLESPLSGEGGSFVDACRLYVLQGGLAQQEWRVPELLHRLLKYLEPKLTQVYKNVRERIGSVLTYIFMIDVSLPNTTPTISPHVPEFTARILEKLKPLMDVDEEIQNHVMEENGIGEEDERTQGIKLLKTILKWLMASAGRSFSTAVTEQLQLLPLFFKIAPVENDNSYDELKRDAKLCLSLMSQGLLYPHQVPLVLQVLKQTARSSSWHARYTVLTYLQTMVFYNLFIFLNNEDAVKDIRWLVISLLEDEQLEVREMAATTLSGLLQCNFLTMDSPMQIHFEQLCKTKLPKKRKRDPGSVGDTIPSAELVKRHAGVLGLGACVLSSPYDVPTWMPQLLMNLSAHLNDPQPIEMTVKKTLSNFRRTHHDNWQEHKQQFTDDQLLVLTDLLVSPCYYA
inactive: bafetinib 0.069 | [1] 0.141 | nilotinib -0.057 | [2] 0.016 | dasatinib -0.084 | [3] -0.098 | [4] 0.015 | [5] -0.006 | tipifarnib -0.036 | mubritinib 0.052

PLD3 (UniProt Q8IV08)
Sequence of UniProt Q8IV08 (Q8IV08 whole entry, looked up): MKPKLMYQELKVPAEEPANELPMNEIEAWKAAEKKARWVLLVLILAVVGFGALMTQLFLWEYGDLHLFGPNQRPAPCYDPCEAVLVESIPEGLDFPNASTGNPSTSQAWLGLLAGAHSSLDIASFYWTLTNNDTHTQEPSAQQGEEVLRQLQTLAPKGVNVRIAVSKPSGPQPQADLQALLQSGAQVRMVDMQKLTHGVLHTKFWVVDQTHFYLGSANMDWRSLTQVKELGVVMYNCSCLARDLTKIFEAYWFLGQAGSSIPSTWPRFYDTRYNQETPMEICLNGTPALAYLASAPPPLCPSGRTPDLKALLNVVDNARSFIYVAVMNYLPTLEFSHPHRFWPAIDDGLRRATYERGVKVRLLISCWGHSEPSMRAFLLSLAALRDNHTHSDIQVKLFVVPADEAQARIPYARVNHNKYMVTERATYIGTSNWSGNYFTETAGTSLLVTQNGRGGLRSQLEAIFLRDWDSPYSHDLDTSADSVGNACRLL
active: bafetinib -0.308
inactive: [1] -0.007 | nilotinib -0.043 | [2] 0.064 | dasatinib -0.024 | [3] -0.03 | [4] -0.007 | [5] 0.013 | tipifarnib -0.01 | mubritinib 0.035

PPP6R1 (UniProt Q9UPN7)
inactive: bafetinib -0.024 | [1] 0.022 | nilotinib 0.003 | [2] -0.031 | dasatinib -0.02 | [3] -0.008 | [4] 0.003 | [5] 0.02 | tipifarnib 0.01 | mubritinib 0.043

PTRHD1 (UniProt Q6GMV3)
active: [5] 0.332
inactive: bafetinib -0.067 | [1] 0.024 | nilotinib 0.08 | [2] -0.032 | dasatinib -0.007 | [3] -0.061 | [4] 0.111 | tipifarnib 0.028 | mubritinib 0.043

PRKCD (UniProt Q05655)
Sequence of UniProt Q05655 (Q05655 whole entry, looked up): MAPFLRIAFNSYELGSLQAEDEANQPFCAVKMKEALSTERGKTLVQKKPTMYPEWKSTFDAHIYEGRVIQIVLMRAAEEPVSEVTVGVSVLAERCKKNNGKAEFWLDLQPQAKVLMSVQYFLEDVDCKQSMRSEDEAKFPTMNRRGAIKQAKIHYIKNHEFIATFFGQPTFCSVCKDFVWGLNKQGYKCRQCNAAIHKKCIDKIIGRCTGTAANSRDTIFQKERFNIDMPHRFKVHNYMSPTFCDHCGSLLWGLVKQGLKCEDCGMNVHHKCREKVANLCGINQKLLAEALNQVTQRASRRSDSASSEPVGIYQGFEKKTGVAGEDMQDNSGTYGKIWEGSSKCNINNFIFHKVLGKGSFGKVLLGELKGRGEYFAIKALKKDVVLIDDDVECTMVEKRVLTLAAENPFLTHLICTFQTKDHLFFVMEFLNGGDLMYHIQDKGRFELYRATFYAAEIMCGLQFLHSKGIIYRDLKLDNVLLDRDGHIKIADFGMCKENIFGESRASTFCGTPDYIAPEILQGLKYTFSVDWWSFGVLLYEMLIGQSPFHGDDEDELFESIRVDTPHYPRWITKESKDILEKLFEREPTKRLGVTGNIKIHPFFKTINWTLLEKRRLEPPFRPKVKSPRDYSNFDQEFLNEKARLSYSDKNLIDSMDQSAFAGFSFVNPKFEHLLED
active: [2] -0.261
inactive: bafetinib -0.028 | [1] -0.007 | nilotinib 0.033 | dasatinib -0.049 | [3] -0.021 | [4] 0.027 | [5] 0.102 | tipifarnib 0.008 | mubritinib 0.08

PDLIM7 (UniProt Q9NR12)
Sequence of UniProt Q9NR12 (Q9NR12 whole entry, looked up): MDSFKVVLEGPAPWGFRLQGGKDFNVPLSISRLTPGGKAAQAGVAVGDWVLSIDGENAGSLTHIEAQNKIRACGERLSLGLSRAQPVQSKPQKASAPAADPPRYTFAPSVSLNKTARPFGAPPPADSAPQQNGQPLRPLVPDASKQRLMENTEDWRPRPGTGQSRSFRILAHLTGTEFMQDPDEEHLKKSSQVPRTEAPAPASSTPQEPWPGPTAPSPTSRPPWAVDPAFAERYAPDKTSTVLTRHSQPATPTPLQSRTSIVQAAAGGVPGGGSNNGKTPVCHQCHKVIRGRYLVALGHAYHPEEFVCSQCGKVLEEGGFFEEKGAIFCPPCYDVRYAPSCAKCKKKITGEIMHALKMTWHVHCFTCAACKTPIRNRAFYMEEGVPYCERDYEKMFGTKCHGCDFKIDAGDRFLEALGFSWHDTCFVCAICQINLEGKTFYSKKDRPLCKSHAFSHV
inactive: bafetinib -0.01 | [1] 0.107 | nilotinib 0 | [2] -0.078 | dasatinib -0.036 | [3] -0.01 | [4] 0.006 | [5] -0.048 | tipifarnib -0.091 | mubritinib -0.042

PARL (UniProt Q9H300)
inactive: bafetinib -0.169 | [1] 0.061 | nilotinib 0.047 | [2] -0.011 | dasatinib 0.015 | [3] 0.018 | [4] 0.017 | [5] 0.051 | tipifarnib -0.023 | mubritinib 0.021

PSMD11 (UniProt O00231)
Sequence of UniProt O00231 (O00231 whole entry, looked up): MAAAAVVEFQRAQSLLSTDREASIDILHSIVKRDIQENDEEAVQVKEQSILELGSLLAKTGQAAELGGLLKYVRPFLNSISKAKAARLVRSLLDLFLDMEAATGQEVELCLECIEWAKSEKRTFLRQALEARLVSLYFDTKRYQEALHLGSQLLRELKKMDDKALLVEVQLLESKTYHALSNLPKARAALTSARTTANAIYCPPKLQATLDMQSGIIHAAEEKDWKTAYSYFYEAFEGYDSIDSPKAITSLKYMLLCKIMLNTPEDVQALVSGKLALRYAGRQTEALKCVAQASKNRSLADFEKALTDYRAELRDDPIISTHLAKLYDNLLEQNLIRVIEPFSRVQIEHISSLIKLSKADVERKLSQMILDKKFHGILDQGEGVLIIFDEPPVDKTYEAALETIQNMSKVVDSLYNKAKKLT
inactive: bafetinib 0.15 | [1] 0.042 | nilotinib 0.054 | [2] 0.068 | dasatinib -0.004 | [3] -0.014 | [4] -0.074 | [5] -0.043 | tipifarnib -0.021 | mubritinib -0.054

POLR2A (UniProt P24928)
active: [3] 0.511
inactive: bafetinib -0.019 | [1] -0.014 | nilotinib -0.039 | [2] 0.24 | dasatinib -0.066 | [4] 0 | [5] -0.037 | tipifarnib 0.004 | mubritinib 0.038

PPM1G (UniProt O15355)
inactive: bafetinib 0.001 | [1] 0.048 | nilotinib -0.041 | [2] -0.05 | dasatinib -0.097 | [3] 0 | [4] 0.096 | [5] 0.117 | tipifarnib -0.133 | mubritinib 0.105

PSMD5 (UniProt Q16401)
Sequence of UniProt Q16401 (Q16401 whole entry, looked up): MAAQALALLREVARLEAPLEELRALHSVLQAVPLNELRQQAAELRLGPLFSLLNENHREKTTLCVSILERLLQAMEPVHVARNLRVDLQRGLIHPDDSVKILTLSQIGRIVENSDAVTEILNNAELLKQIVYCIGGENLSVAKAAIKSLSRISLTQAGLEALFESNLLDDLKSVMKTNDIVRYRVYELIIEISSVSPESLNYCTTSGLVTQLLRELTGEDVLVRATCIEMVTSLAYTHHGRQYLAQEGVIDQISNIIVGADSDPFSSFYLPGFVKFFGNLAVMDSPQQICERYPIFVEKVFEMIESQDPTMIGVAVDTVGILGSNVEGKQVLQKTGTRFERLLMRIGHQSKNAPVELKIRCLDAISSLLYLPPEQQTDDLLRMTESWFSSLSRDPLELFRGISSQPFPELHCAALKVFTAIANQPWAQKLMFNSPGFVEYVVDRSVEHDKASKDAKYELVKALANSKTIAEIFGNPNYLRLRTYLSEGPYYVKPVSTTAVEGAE
inactive: bafetinib -0.09 | [1] 0.006 | nilotinib -0.015 | [2] -0.026 | dasatinib -0.026 | [3] 0.006 | [4] 0.018 | [5] 0.002 | tipifarnib -0.05 | mubritinib 0.023

PRPF31 (UniProt Q8WWY3)
inactive: bafetinib -0.012 | [1] 0.01 | nilotinib -0.037 | dasatinib -0.274 | [3] -0.387 | [4] 0.055 | [5] 0.053 | tipifarnib -0.031 | mubritinib -0.014
active: [2] -0.572

PPP4R3B (UniProt Q5MIZ7)
inactive: bafetinib -0.054 | [1] 0.116 | nilotinib -0.032 | [2] -0.006 | dasatinib -0.03 | [3] -0.013 | [4] 0.037 | [5] 0.054 | tipifarnib -0.041 | mubritinib 0.006

POLA2 (UniProt Q14181)
Sequence of UniProt Q14181 (Q14181 whole entry, looked up): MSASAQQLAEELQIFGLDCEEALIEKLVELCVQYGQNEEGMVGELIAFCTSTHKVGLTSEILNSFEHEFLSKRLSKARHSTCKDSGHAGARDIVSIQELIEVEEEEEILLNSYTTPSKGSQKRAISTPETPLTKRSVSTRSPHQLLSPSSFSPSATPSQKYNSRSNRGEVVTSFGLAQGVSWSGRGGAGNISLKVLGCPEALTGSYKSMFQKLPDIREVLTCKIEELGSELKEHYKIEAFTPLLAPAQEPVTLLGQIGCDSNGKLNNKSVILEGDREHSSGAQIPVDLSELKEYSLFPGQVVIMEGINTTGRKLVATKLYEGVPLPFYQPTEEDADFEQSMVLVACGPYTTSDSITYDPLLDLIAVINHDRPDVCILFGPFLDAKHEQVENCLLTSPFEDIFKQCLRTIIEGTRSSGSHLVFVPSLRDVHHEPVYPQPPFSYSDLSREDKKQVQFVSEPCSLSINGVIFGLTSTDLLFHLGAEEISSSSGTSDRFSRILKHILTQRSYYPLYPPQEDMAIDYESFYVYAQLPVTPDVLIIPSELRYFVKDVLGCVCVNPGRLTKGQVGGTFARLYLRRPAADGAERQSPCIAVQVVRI
inactive: bafetinib -0.038 | [1] 0.058 | nilotinib -0.036 | [2] -0.072 | dasatinib -0.101 | [3] -0.02 | [4] 0.022 | [5] 0.001 | tipifarnib -0.04 | mubritinib 0.041

PHLDB1 isoform 2 (UniProt Q86UU1)
inactive: bafetinib -0.112 | [1] 0.117 | nilotinib 0.136 | [2] -0.265 | dasatinib -0.073 | [3] -0.128 | [4] 0.061 | [5] 0.016 | tipifarnib 0.057 | mubritinib 0.14
